In PubChem BioAssay (NCATS):
Results filed as inconclusive are left out. Unmarked numbers belong to inactive results. Active and inactive are the calls of the source. Calls come from the whole dose curve; as a rule, active = well fitted inhibition curve with a large enough effect; inconclusive = small, poorly fitted or top-dose-only effect; inactive = no such curve, though single readings can be large or run the other way.

Test: BET inhibitor-based combinations targeting novel dependencies in MECOM-rearranged (r) AML: SET-2 cell line (AID 2202231); note: nearly all actives have a fitted effect of over 35% in size;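 for viability: plate controls were DMSO treated cells for no effect and wells without cells for full effect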
Details: SET-2 AML cells viability, CellTiter-Glo luminescence, 48 h; viability: stronger effect = lower value, series mostly up to about 46 µM
Procedure, shortened: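 Here, 11-point titrations of each agent were applied to 500 seeded cells and incubated 48 hr; CellTiter-Glo signal, scaled against DMSO and empty wells, was integrated as AUC, then Z-scored within the individual line.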
Potency is the fitted concentration of half-maximal effect.

Row | Compound | viability | Potency
1 | O=C(O)/C=C/c1ccc(Cn2ccnc2)cc1 | 125% | –
2 | C[C@]12CCC3=C4CCC(=O)C=C4CC[C@H]3[C@@H]1CC[C@@]2(O)CC#N | 108% | –
3 | CC(C)(C(=O)NCC(F)(F)C(F)(F)F)C(=O)N[C@@H]1C(=O)Nc2ccccc2-c2ccccc21 | 105% | –
4 | CCO[C@@H]1OC(=O)C[C@@H]1NC(=O)[C@@H]1CCCN2C(=O)CC[C@H](NC(=O)c3nccc4ccccc34)C(=O)N12 | 125% | –
5 | CC(=O)NCC(=O)N1[C@@H]2CC[C@H]1c1ccc(Nc3ncc(C(F)(F)F)c(NC4CCC4)n3)cc12 | – | 4.17 µM (active)
6 | N#C/C(=C1/Nc2ccccc2S1)c1ccnc(OCc2ccc(CN3CCOCC3)cc2)n1 | – | 20.9 µM (active)
7 | COc1ccc(/C=C\c2cc(OC)c(OC)c(OC)c2)cc1O | – | 0.0148 µM (active)
8 | CN(C)C/C=C/C(=O)Nc1cc2c(Nc3ccc(F)c(Cl)c3)ncnc2cc1O[C@H]1CCOC1 | – | 4.68 µM (active)
9 | CC[C@H](CO)Nc1nc(NCc2ccccc2)c2ncn(C(C)C)c2n1 | – | 26.3 µM (active)
10 | COc1ccc(C(=O)N2CCN(C(=O)/C=C/c3ccc(Br)cc3)CC2)cc1 | 111% | –
11 | C[C@@H]1C(=O)OC2[C@H](O)[C@]34[C@H]5C[C@@H](C(C)(C)C)[C@]36[C@@H](OC(=O)[C@@H]6O)O[C@@]4(C(=O)O5)[C@]21O (stereo partly specified) | 115% | –
12 | Cc1ccc(-c2ncn(-c3ccc(Nc4nccc(-c5cccc(N6CCOCC6)c5)n4)cc3)n2)cn1 | – | 3.72 µM (active)
13 | O=c1sn(-c2cccc3ccccc23)c(=O)n1Cc1ccccc1 | 92.2% | –
14 | Cc1ccc2cc(-c3c(C)ccc(C(=O)c4c(-c5ccccc5)n(C)n(-c5ccccc5)c4=O)c3N)ccc2n1 | 92.3% | –
15 | Cc1cc(O)cc2c1[C@]1(C)CC[C@H]3C(C)(C)CCC[C@]3(C)[C@H]1C2 | 50.3% | –
16 | Cc1nc2ccc(CN(C)c3ccc(C(=O)N[C@@H](CCC(=O)O)C(=O)O)s3)cc2c(=O)[nH]1 | – | 0.0468 µM (active)
17 | O=C(c1ccc(Nc2nc(C3CC3)cn3c(-c4cn[nH]c4)cnc23)c(F)c1)N1CCOCC1 | 57.2% | –
18 | O=C(O)CCC=CCC[C@@H]1[C@H](N2CCCCC2)[C@@H](O)C[C@@H]1OCc1ccc(-c2ccccc2)cc1 | – | 1.18 µM (active)
19 | CN(C)CC[C@H](CSc1ccccc1)Nc1ccc(S(=O)(=O)NC(=O)c2ccc(N3CCN(Cc4ccccc4-c4ccc(Cl)cc4)CC3)cc2)cc1[N+](=O)[O-] | – | 10.5 µM (active)
20 | CC(C)(C)c1nc2c3cc[nH]c(=O)c3c3cc(F)ccc3c2[nH]1 | – | 1.18 µM (active)
21 | Cn1c(-c2ccccc2C(F)(F)F)nnc1C12CCC(c3noc(C4CC(F)(F)C4)n3)(CC1)CC2 | 105% | –
22 | COCCNc1cc(NC(=O)N2CCCc3cc(CN4CCN(C)CC4=O)c(C=O)nc32)ncc1C#N | 114% | –
23 | CC(C)c1ccc(Cn2ccc3c4c(N)nc(NC5CC5)nc4ccc32)cc1 | – | 0.468 µM (active)
24 | CO[C@H]1/C=C/O[C@@]2(C)Oc3c(C)c(O)c4c(O)c(c5c(nc6cc(C)ccn65)c4c3C2=O)NC(=O)/C(C)=C\C=C\[C@H](C)[C@H](O)[C@@H](C)[C@@H](O)[C@@H](C)[C@H](OC(C)=O)[C@@H]1C | 111% | –
25 | COC(=O)[C@H](CCCN=C(N)N)NS(=O)(=O)c1ccc(C)cc1 | 112% | –
26 | CC#Cc1cncc(-c2ccc3c(c2)[C@@]2(N=C(C)C(N)=N2)C2(CCC(OC)CC2)C3)c1 (stereo partly specified) | 107% | –
